Experiment [1] can be described thus: Cell Viability - LYMP2-002 (AID 977).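 Further: series mostly up to about 92 µM; plate controls were DMSO only for no effect and 92 µM tetraoctylammonium bromide for full effect.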 Summed up: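 Luminescent ATP readout (CellTiter-Glo, 30 min room temperature) after 24 h compound exposure at 37 C of a human lymphoblastoid line, 2500 cells/well. AC50 values derived by standard Hill fitting of qHTS concentration-response data.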
Experiment [2] is described as follows: Cell Viability - LYMP2-006 (AID 978). Further: series mostly up to about 92 µM; on the % scale 0 is the no-effect control and ±100 the full control effect; nearly all actives have a fitted effect of over 60% in size. The method, boiled down:
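Concentration-dependent loss of intracellular ATP in a human lymphoblastoid line after 24 hr treatment at 37 C was measured by CellTiter-Glo luminescence, with AC50 values obtained from standard Hill-equation modelling.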

Experiment [3] is described as follows: Cell Viability - LYMP2-007 (AID 979).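 Further: cells exposed to compound for 24 h before reading; 0% = DMSO only and the negative end = 92 µM tetraoctylammonium bromide; nearly all actives have a fitted effect of over 60% in size.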 The method, boiled down:
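Human lymphoblastoid LYMP2-007 cells (2500/well) preincubated 5 h at 37 C, then treated 24 h at 37 C in complete medium. Viability by CellTiter-Glo ATP luminescence after 30 min at room temperature; AC50 from Hill fits.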

Experiment [4] in a line: Cell Viability - LYMP2-008 (AID 980). Further: on the % scale 0 is the no-effect control and ±100 the full control effect; nearly all actives have a fitted effect of over 60% in size. Summed up:
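LYMP2-008 lymphoblastoid cells (2500/well) plated 5 h, then treated 24 h at 37 C in complete medium. Viability read as intracellular ATP by CellTiter-Glo luminescence after 30 min at room temperature; AC50 from Hill fits.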

The nature of experiment [5]: Cell Viability - LYMP2-010 (AID 981). Further: on the % scale 0 is the no-effect control and ±100 the full control effect; nearly all actives have a fitted effect of over 55% in size. Summed up:
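Human lymphoblastoid LYMP2-010 cells (2500/well) treated 24 h at 37 C in complete medium; viability read as intracellular ATP by CellTiter-Glo luminescence. AC50 from Hill fits of concentration-response data; tetraoctylammonium bromide positive control.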

The nature of experiment [6]: Cell Viability - LYMP2-012 (AID 982).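 Further: cellular ATP by luciferase luminescence where a drop means cytotoxicity; cells exposed to compound for one day before reading; 0% = DMSO only and full loss = 92 µM tetraoctylammonium bromide; nearly all actives have a fitted effect of over 55% in size.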
Experiment [7] in a line: Cell Viability - LYMP2-014 (AID 983).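 Further: series mostly up to about 92 µM; plate controls were DMSO only for no effect and 92 µM tetraoctylammonium bromide for full effect; nearly all actives have a fitted effect of over 50% in size.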 The method, boiled down: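 LYMP2-014 human lymphoblastoid cells, 2500/well, treated 24 h at 37 C in complete medium; viability by CellTiter-Glo ATP luminescence after 30 min at room temperature. AC50 from Hill fits of qHTS concentration-response; tetraoctylammonium bromide positive control.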
A short description of experiment [8]: Cell Viability - LYMP2-016 (AID 984). Further: on the % scale 0 is the no-effect control and ±100 the full control effect; nearly all actives have a fitted effect of over 55% in size. The method, boiled down: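 Acute toxicity in a Coriell human lymphoblastoid line is scored as loss of intracellular ATP over 24 h of treatment in complete medium. CellTiter-Glo signal is fitted across concentrations with the Hill equation to give AC50.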
Experiment [9] can be described thus: Cell Viability - LYMP2-018 (AID 985).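 Further: compound exposure lasted 24 hr at 37 °C; plate controls were DMSO only for no effect and tetraoctylammonium bromide at 92 µM for full effect; nearly all actives have a fitted effect of over 50% in size.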 The method, boiled down:
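Human lymphoblastoid LYMP2-018 cells, 2500/well, settled 5 hr at 37 C then exposed to compound 24 hr at 37 C; intracellular ATP measured by CellTiter-Glo luminescence. AC50 from Hill-equation concentration-response fits.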

Experiment [10] can be described thus: Cell Viability - LYMP2-020 (AID 986).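 Further: series mostly up to about 92 µM; plate controls were DMSO only for no effect and tetraoctylammonium bromide at 92 µM for full effect; nearly all actives have a fitted effect of over 55% in size.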 Summed up: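 Human lymphoblastoid LYMP2-020 cells (2500/well) preincubated 5 h at 37 C, then treated 24 h at 37 C. Viability measured as intracellular ATP by CellTiter-Glo luminescence after 30 min at room temperature; AC50 from Hill fits.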
Experiment [11] in a line: Cell Viability - LYMP2-022 (AID 987). The method, boiled down: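 LYMP2-022 lymphoblastoid cells (2500/well, complete medium) were treated with compounds for 24 hours at 37 C; intracellular ATP was then read by CellTiter-Glo luminescence after 30 min at room temperature. AC50 values were derived from Hill-equation fits.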
The nature of experiment [12]: Cell Viability - LYMP2-024 (AID 988).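 Further: plate controls were DMSO only for no effect and 92 µM tetraoctylammonium bromide for full effect; nearly all actives have a fitted effect of over 60% in size.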 The method, boiled down:
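Human lymphoblastoid LYMP2-024 cells (2500/well) rested 5 hr, then treated with compound for 24 hr at 37 C in complete medium. Viability was measured as intracellular ATP by CellTiter-Glo luminescence. AC50 values came from Hill-equation fits.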

A short description of experiment [13]: Cell Viability - LYMP2-026 (AID 989). Further: on the % scale 0 is the no-effect control and ±100 the full control effect; nearly all actives have a fitted effect of over 50% in size. The method, boiled down: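 Human lymphoblastoid LYMP2-026 cells, 2500/well, exposed to compound 24 h at 37 C in complete medium. Viability as intracellular ATP by CellTiter-Glo luminescence; AC50 from Hill fits of qHTS concentration-response.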
Experiment [14] in a line: Cell Viability - LYMP1-002 - Assay at 24 hr (AID 993). Further: on the % scale 0 is the no-effect control and ±100 the full control effect. The method, boiled down: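 Human lymphoblastoid LYMP1-002 cells (2500/well) treated 24 h at 37 °C; viability as intracellular ATP by CellTiter-Glo luminescence. Tetraoctylammonium bromide as positive control; AC50 from Hill-equation fits of qHTS concentration-response.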
The nature of experiment [15]: Cell Viability - LYMP1-002 - Assay at 40 hr (AID 994). Summed up:
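LYMP1-002 human lymphoblastoid cells (2500/well, complete medium) were treated with compounds for 40 hr at 37 C. Intracellular ATP was measured by CellTiter-Glo luminescence, and AC50 values came from Hill-equation fits of concentration-response data; tetraoctylammonium bromide was the positive control.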

Experiment [16] concerns the target Estrogen receptor (Homo sapiens) (UniProt P03372). Briefly: qHTS assay for small molecule antagonists of estrogen receptor alpha signaling (AID 588513; active means well fitted curve in the direction sought with a large enough effect in the signal ratio, with a control signal flat, not every such curve was filed as active; the % refers to the signal ratio; further: on the % scale 0 is the no-effect control and ±100 the full control effect). Summed up: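 Cells were plated at 5000/well and incubated 4 h at 37 C. Compounds were added as 1:2 dilution series, duplicates. 17-beta-estradiol (0.5nM final) was added for 18 h before CCF4 detection.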
For experiment [17] the target is unchanged. Briefly: qHTS assay for small molecule agonists of estrogen receptor alpha signaling (AID 588514; calls by dose curve;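 further: 0% = vehicle only and 100% = reference agonist; nearly all actives have a fitted effect of over 70% in size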). The method, boiled down: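 ER-alpha-UAS-bla GripTite HEK293 cells, 5000/well in 2% charcoal/dextran-stripped FBS medium, treated with compound titrations 18 h at 37 C. CCF4 beta-lactamase read by fluorescence after 2 h RT; normalised to 20 nM 17-beta-estradiol (100%) and DMSO (0%), Hill fit for EC50 and efficacy.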
Background: In qHTS, concentration-response curves come from the screen itself.

In experiment [18] the target is Androgen receptor (Homo sapiens) (UniProt P10275). Briefly: qHTS assay for small molecule antagonists of androgen receptor signaling (AID 588516; active means well fitted curve in the direction sought with a large enough effect in the signal ratio, with a control signal flat, not every such curve was filed as active; the % refers to the signal ratio; further: on the % scale 0 is the no-effect control and ±100 the full control effect). The method, boiled down:
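Antagonist-mode qHTS: inhibition of R1881 (10 nM)-driven beta-lactamase expression in GripTite HEK 293 cells is measured after 16 h; values are Hill-derived IC50s normalized between R1881 and DMSO wells.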

The target in experiment [19] is Glucocorticoid receptor (Homo sapiens) (UniProt P04150). Put plainly: qHTS assay for small molecule agonists of glucocorticoid receptor signaling (AID 588532; active means well fitted curve in the direction sought with a large enough effect in the signal ratio, with a control signal flat; the % refers to the signal ratio;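 further: 100% = dexamethasone at 0.1 µM and 0% = DMSO only wells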). The note with it: HeLa MMTV-bla, beta-lactamase ratio, agonist, 18 h; stronger effect = higher value; percent of dexamethasone control, DMSO zero. The method, boiled down:
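Stimulation of a glucocorticoid response element-driven beta-lactamase gene was measured in HeLa cells. Responses were scaled between DMSO basal and 0.1 uM dexamethasone, then fitted for half-maximal stimulation.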

Experiment [20] shares this target. Put plainly: qHTS assay for small molecule antagonists of glucocorticoid receptor signaling (AID 588533; active means well fitted inhibition curve with a large enough effect in the signal ratio, with a control signal flat, not every such curve was filed as active; the % refers to the signal ratio;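 further: cells stimulated with 2 nM dexamethasone as agonist; on the % scale 0 is the no-effect control and ±100 the full control effect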). The method, boiled down:
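Antagonist-mode qHTS: compound titrations added to GRE-bla HeLa cells, then dexamethasone 2 nM final; 18 h, 37 C. CCF4 FRET fluorescence normalized to dexamethasone and DMSO; IC50 from Hill fit.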

In experiment [21] the target is Peroxisome proliferator-activated receptor delta (Homo sapiens) (UniProt Q03181). Briefly: qHTS assay for small molecule agonists of peroxisome proliferator-activated receptor delta signaling (AID 588534; calls by dose curve;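 further: 0% = DMSO basal wells and 100% = positive control agonist at 10 µM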). The method, boiled down: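 Cells carrying a PPAR-delta beta-lactamase reporter were treated with compounds for 18 h at 37 °C in agonist mode. CCF4 fluorescence was read after 2 h; EC50 and efficacy from Hill fits.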

The nature of experiment [22]: qHTS assay for small molecule antagonists of peroxisome proliferator-activated receptor delta signaling (AID 588535).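 Further: cells co-treated with a PPAR-delta agonist as stimulator during compound exposure.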 The note with it: HEK293T PPARd-UAS-bla, beta-lactamase FRET ratio, 18 h; 460 nm channel. The method, boiled down:
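Reporter: UAS-bla under PPAR-delta response element, HEK293T host. Medium: 2% charcoal/dextran FBS. Dosing: titration, 18 hrs, 37 C. Detection: CCF4, 2 hrs RT, 405 ex/460 and 530 em.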

“And” between values parts separate entries of the source, which are not always exact repeats. Equal values may be shown once. Results filed as inconclusive are left out. The source made the active and inactive calls. Unless noted, the call rests on the fitted dose curve; in most records, active means well fitted cell-killing curve with a large enough effect; inconclusive means small, poorly fitted or top-dose-only effect; inactive means flat fitted curve, though single readings scatter.

Chain of Estrogen receptor (Homo sapiens) (P03372 whole entry, looked up): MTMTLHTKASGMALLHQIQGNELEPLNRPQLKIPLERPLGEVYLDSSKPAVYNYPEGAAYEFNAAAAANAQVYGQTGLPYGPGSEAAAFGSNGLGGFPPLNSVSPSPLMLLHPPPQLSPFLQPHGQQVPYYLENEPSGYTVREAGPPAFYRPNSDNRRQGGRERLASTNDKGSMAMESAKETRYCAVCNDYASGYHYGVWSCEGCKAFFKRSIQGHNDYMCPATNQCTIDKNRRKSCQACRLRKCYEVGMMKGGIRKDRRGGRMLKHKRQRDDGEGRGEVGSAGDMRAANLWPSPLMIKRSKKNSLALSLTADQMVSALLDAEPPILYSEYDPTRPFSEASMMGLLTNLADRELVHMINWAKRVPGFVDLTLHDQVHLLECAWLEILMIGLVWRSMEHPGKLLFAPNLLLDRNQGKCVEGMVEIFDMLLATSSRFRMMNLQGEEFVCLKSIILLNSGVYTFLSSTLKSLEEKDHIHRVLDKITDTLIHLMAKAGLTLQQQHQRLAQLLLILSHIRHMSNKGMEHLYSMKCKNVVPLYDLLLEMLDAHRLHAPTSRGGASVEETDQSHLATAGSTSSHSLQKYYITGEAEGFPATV
Chain of Glucocorticoid receptor (Homo sapiens) (P04150 whole entry, looked up): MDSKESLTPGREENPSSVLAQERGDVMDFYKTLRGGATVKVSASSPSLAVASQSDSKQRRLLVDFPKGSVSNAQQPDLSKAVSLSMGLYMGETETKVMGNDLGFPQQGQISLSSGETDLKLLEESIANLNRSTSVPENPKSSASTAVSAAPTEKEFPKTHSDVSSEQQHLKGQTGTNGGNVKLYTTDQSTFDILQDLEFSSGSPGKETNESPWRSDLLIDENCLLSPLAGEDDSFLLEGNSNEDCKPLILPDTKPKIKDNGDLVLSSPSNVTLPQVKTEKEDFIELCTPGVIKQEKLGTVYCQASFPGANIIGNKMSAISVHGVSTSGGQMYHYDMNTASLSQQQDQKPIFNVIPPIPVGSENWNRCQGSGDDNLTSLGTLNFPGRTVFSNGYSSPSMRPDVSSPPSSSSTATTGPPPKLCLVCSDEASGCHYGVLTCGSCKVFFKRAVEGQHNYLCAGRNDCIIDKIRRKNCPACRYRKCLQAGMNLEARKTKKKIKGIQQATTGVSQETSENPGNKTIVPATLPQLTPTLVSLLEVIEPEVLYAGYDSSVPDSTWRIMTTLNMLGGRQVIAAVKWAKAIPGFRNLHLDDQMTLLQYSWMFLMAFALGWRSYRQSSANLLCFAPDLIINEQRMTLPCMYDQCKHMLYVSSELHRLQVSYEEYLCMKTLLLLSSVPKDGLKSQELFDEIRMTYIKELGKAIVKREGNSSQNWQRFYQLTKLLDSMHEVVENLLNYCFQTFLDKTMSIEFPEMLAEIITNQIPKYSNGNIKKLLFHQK
Chain of Androgen receptor (Homo sapiens) (P10275 whole entry, looked up): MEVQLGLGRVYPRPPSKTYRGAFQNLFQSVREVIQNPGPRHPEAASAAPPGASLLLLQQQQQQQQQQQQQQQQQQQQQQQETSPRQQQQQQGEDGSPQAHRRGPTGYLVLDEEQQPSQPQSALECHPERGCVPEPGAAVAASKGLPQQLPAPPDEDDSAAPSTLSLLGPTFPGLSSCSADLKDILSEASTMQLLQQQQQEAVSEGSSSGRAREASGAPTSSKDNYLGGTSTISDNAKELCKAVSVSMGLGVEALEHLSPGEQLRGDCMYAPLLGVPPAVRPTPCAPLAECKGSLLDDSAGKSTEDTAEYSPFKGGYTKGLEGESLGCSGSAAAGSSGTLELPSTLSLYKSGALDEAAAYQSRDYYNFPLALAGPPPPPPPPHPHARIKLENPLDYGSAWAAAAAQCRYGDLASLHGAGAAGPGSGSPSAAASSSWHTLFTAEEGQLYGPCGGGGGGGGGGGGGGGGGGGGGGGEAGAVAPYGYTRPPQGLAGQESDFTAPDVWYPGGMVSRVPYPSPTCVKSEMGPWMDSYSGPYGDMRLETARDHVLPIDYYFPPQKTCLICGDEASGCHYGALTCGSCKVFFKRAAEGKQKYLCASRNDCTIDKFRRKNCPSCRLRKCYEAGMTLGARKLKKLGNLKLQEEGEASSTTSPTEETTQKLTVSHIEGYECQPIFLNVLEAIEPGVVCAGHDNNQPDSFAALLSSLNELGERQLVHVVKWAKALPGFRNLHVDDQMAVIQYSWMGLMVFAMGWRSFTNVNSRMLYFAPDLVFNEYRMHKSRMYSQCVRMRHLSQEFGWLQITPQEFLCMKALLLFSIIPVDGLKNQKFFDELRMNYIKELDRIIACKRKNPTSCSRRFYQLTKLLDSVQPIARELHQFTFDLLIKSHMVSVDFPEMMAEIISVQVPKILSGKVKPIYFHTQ
Chain of Peroxisome proliferator-activated receptor delta (Homo sapiens) (Q03181 whole entry, looked up): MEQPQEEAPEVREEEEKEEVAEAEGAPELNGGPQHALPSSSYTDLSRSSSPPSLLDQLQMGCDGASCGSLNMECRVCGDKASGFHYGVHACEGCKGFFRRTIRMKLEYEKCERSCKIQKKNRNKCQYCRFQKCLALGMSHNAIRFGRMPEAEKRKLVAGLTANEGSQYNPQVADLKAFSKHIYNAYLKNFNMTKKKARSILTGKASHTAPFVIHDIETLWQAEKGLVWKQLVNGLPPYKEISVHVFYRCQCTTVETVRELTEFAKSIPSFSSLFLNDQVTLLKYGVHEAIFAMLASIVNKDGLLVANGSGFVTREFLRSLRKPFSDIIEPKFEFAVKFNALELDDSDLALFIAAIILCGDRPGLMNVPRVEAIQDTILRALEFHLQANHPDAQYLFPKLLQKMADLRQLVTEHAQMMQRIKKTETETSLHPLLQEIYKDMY

On to `Brc1ccccc1`, for which the Potency entry in experiment [1], in experiment [2], in experiment [3], in [4], in experiment [5] and in experiment [6] was “inactive” each time. The Potency entry in [7], in [8], in experiment [9], in experiment [10], in experiment [11] and in [12] was “inactive” throughout. Besides, the Potency entry in experiment [13], in [14], in experiment [15], in experiment [16], in [17] and in experiment [18] was “inactive” each time. The Potency result in [20] was “inactive”. Further, the activation in experiment [19] is -10.5% (inactive) and -5.75% (inactive). Also, the call in experiment [21] was inactive. In experiment [22], the max response is 10.8%.

The values above are taken from PubChem BioAssay (NCATS).
